The text below walks through data of PubChem BioAssay (Tox21).

Results filed as inconclusive are left out. Active and inactive are the calls of the source. Unless noted, the call rests on the fitted dose curve; in most records, active means well fitted curve in the direction sought with a large enough effect in the repeat runs; inconclusive means weak or mixed curves; inactive means no such curve, though single readings can be large; an effect the other way counts as inactive or inconclusive.

Test [1] is described as follows: qHTS assay to identify small molecule antagonists of the estrogen related receptor (ERR) signaling pathway - cell viability counter screen (AID 1224818). Further: potency means the concentration at half of the fitted maximal effect. Conditions: ERR reporter cell line viability counter screen; series mostly up to 46.1 µM. An outline of the steps:
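Viability of ERR cells, CellTiter-Fluor fluorescence; 17.5 h compound exposure at 37 C, DMSO vehicle; 30 min reagent incubation at 37 C/5% CO2.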
A general note: qHTS replaces the single test concentration by a dilution series.

Test [2] is described as follows: qHTS assay to identify small molecule antagonists of the estrogen related receptor (ERR) signaling pathway (AID 1224819; further: nearly all actives have a fitted effect of over 50% in size; further: potency means the concentration at half of the fitted maximal effect). Conditions: ERR reporter cell line, luciferase inhibition; series mostly up to 46.1 µM. An outline of the steps:
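Seed ERR cells 2,000/well; rest 6 h at 37 C/5% CO2; pin compounds in DMSO; incubate 18 h at 37 C; add One-Glo; wait 30 min at room temperature; measure luminescence.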

Test [3] is described as follows: qHTS assay to identify small molecule agonists of the estrogen related receptor (ERR) signaling pathway (AID 1224820). Further: potency means the concentration at half of the fitted maximal effect. Conditions: ERR reporter cell line, luciferase agonist mode; series mostly up to 46.1 µM. An outline of the steps: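 After 6 h plating (2,000 cells/well) and 18 h compound treatment at 37 C, ERR cells were lysed with One-Glo and luminescence read after 30 min at room temperature.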

The subject of test [4] is estrogen-related receptor alpha (ERRalpha) with PGC-1alpha coactivator, human. Briefly: qHTS assay to identify small molecule antagonists of the estrogen related receptor signaling pathway with the pleiotropic PPARgamma coactivator (PGC) (AID 1224821; calls by dose curve; further: nearly all actives have a fitted effect of over 50% in size; further: potency means the concentration at half of the fitted maximal effect). Conditions: ERR/PGC reporter cell line, luciferase, antagonist mode; series mostly up to 46.1 µM. The procedure, abridged: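 Luminescence from One-Glo luciferase reagent (30 min, room temperature) measured after 18 h compound treatment at 37 °C. Cells carry the PGC/ERR reporter and were seeded 6 h prior to dosing.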

A short description of test [5]: qHTS assay to identify small molecule agonists of the estrogen related receptor signaling pathway with the pleiotropic PPARgamma coactivator (PGC) (AID 1224823). Further: potency means the concentration at half of the fitted maximal effect. The following applies: ERR/PGC reporter cell line, luciferase agonist mode; series mostly up to 46.1 µM. The procedure, abridged: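 Luminescence from One-Glo reagent (30 min, room temperature) was read after 18 h compound treatment at 37 C of PGC/ERR cells plated 6 h beforehand; compounds delivered in DMSO by pin tool.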

Test [6] in a line: qHTS assay to identify small molecule antagonists of the estrogen related receptor signaling pathway with the pleiotropic PPARgamma coactivator (PGC) cell viability counter screen (AID 1224822). The following applies: ERR/PGC reporter cell line viability counter screen; series mostly up to 46.1 µM. The procedure, abridged:
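17.5 h compound treatment of PGC/ERR cells at 37 C; readout CellTiter-Fluor fluorescence; run alongside the PGC/ERR antagonist screen to flag cytotoxic compounds.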

Turning to `CC1(C)CCC=[N+]1[O-]`, the Potency result in test [1], in test [2], in test [3], in test [4] and in test [5] was “inactive” throughout.
As to `CO[C@H]1O[C@@H]2O[C@]3(C)CC[C@@H]4[C@@H](C)CC[C@H]([C@H]1C)[C@]24OO3`, the Potency entry in test [1], in test [3] and in test [5] was “inactive” in each case. Moreover, the Potency in test [2] was 0.531 µM (active).
Take `CN1C2CCC1CC(OC(c1ccccc1)c1ccccc1)C2` (stereo not given): the Potency result in test [1], in test [2], in test [3] and in test [5] was “inactive” in each case.
With `COc1cc(OC)c(/C=C2/C(=O)Nc3ccccc32)c(OC)c1`, the Potency in test [1] and in test [2] was 11 µM (active) throughout. The Potency result in test [3] and in test [5] was “inactive” each time.
For `CCc1cncnc1N1CCN(Cc2nc3ccc(C(F)(F)F)cc3[nH]2)CC1`, the Potency result in test [1], in test [3], in test [6] and in test [5] was “inactive” throughout. For the same compound, the Potency in test [2] is 6.94 µM (active).
With `CSc1ccccc1N1CCN(CCCCCC(=O)NC2CCCc3ccccc32)CC1` (stereo not given), the Potency in test [1] was 10.2 µM (active); in test [2], 16.2 µM (active). For the same compound, the Potency result in test [3] and in test [5] was “inactive” in each case.
On to `CN(C)c1nc(N)c(C(=O)N=C(N)N)nc1Cl`, for which the Potency result in test [1], in test [2], in test [3], in test [6] and in test [5] was “inactive” throughout.
On to `CO/N=C(\C(=O)N[C@@H]1C(=O)N2C(C(=O)O)=C(COC(C)=O)CS[C@H]12)c1csc(N)n1` (stereo in doubt), for which the Potency result in test [1], in test [2], in test [3] and in test [6] was “inactive” throughout.
For `CCCN(CC1CC1)c1nc(C)nc(Nc2c(Cl)cc(Cl)cc2Cl)c1Cl`, the Potency entry in test [1], in test [2], in test [3] and in test [5] was “inactive” each time.
For the compound `O[Si](CCCN1CCCCC1)(c1ccc(F)cc1)C1CCCCC1` (stereo not given), the Potency result in test [1], in test [2], in test [3], in test [4] and in test [5] was “inactive” throughout.
On to `Cc1cc(NC2CCCCC2)nc(-n2nc(C)cc2C)n1`, for which the Potency entry in test [1], in test [3] and in test [5] was “inactive” throughout. Further, the Potency in test [2] is 10.2 µM (active); in test [4] it was 0.694 µM (active).
In the case of `Oc1ccc(-c2nc(-c3ccc(F)cc3)c(-c3ccncc3)[nH]2)cc1`, the Potency entry in test [1], in test [3] and in test [5] was “inactive” throughout. Also, the Potency in test [2] was 11.4 µM (active).
As to `COc1cc(CC(=O)O)ccc1O`, the Potency result in test [1], in test [2], in test [3], in test [4] and in test [5] was “inactive” throughout.
For the compound `Oc1cc(O)cc(/C=C/c2ccc(O)c(O)c2)c1`, the Potency result in test [1], in test [2] and in test [6] was “inactive” throughout. Moreover, the Potency in test [3] was 8.41 µM (active); in test [5], 18.1 µM (active).
Regarding `CC(C)(C=O)Cc1cc(C(C)(C)C)c(O)c(C(C)(C)C)c1`, the Potency entry in test [1], in test [2], in test [3], in test [4] and in test [5] was “inactive” throughout.
Regarding `CC[C@H](NC(=O)c1c(C)c(-c2ccccc2)nc2ccccc12)c1ccccc1`, the Potency entry in test [1], in test [3], in test [6] and in test [5] was “inactive” throughout. In addition, the Potency in test [2] was 22 µM (active).
In the case of `CNc1ncnc2c1ncn2[C@H]1C[C@H](OP(=O)(O)O)[C@@H](COP(=O)(O)O)O1`, the Potency entry in test [1], in test [2], in test [4] and in test [6] was “inactive” throughout.
`CCOC(=O)C12CC1/C(=N/O)c1ccccc1O2` (stereo not given): the Potency entry in test [1], in test [2], in test [4], in test [6] and in test [5] was “inactive” throughout.
Regarding `CCN(CC)CCn1c(=O)c(Cc2ccc(OC)cc2)nc2ccccc21`, the Potency result in test [1], in test [2], in test [4], in test [6] and in test [5] was “inactive” each time.
Regarding `N[C@@H](CC(=O)O)C(=O)O`, the Potency entry in test [1], in test [2], in test [4], in test [6] and in test [5] was “inactive” each time.
In the case of `NC(=O)C1=CN(C2OC(COP(=O)(O)OP(=O)(O)OC[C@H]3O[C@@H](n4cnc5c(N)ncnc54)[C@H](OP(=O)(O)O)C3O)C(O)C2O)C=CC1` (stereo not given in full), the Potency entry in test [1], in test [2], in test [4] and in test [6] was “inactive” in each case.
For the compound `O=C(O)c1cc2cc(F)ccc2[nH]1`, the Potency entry in test [1], in test [2], in test [4] and in test [6] was “inactive” each time.
For `C[C@](Cc1ccc(O)c(O)c1)(NN)C(=O)O`, the Potency entry in test [1], in test [2], in test [4] and in test [6] was “inactive” each time.
Regarding `NC(N)=NC(N)=Nc1ccccc1`, the Potency result in test [1], in test [2], in test [4], in test [6] and in test [5] was “inactive” each time.
Regarding `N[C@H](C(=O)O)[C@H](Cc1ccccc1)C(=O)O`, the Potency result in test [1], in test [2], in test [4], in test [6] and in test [5] was “inactive” each time.
On to `COc1cc(N)c(Cl)cc1C(=O)OCCN1CCCCC1`, for which the Potency result in test [1], in test [2], in test [4], in test [6] and in test [5] was “inactive” throughout.
For `CCCn1c(=O)c2[nH]c(C3CCCC3)nc2n(CCC)c1=O`, the Potency entry in test [1], in test [2], in test [4] and in test [6] was “inactive” each time.
Turning to `C[C@H](Cc1ccccc1)Nc1ncnc2c1ncn2[C@@H]1O[C@H](CO)C(O)[C@H]1O` (stereo not given in full), the Potency entry in test [1], in test [2], in test [4] and in test [6] was “inactive” in each case. Besides, in test [5], the Potency is 10.2 µM (active).
`CCOC(=O)C1=C(O)C(=O)N(Cc2ccccc2)C1`: the Potency entry in test [1], in test [2], in test [4], in test [6] and in test [5] was “inactive” each time.
As to `Cn1cnc2c(NCc3ccccc3)nc(NCCO)nc21`, the Potency result in test [1], in test [2], in test [4], in test [6] and in test [5] was “inactive” in each case.
In the case of `O=Nc1ccc2oc(=O)ccc2c1`, the Potency entry in test [1], in test [2], in test [4] and in test [6] was “inactive” throughout.
With `O=c1cc(-c2ccccc2)[nH]c2nc(Cl)ccc12`, the Potency entry in test [1], in test [2], in test [4], in test [6] and in test [5] was “inactive” each time.
Regarding `NC(=O)c1cccc(N)c1`, the Potency entry in test [1], in test [2], in test [4], in test [6] and in test [5] was “inactive” in each case.
For the compound `CO/N=C(\C(=O)N[C@@H]1C(=O)N2C(C(=O)O)=C(CSc3nc(=O)c(O)nn3C)CSC12)c1csc(N)n1` (stereo not given in full), the Potency result in test [1], in test [2], in test [4], in test [6] and in test [5] was “inactive” throughout.
Regarding `CCCCCCCCCCC/C=C\C(C)(C)/C=C\CCCC(=O)O`, the Potency entry in test [1], in test [2], in test [4], in test [6] and in test [5] was “inactive” each time.
On to `CC(=O)O[C@H]1Cc2ccccc2N(C(N)=O)c2ccccc21`, for which the Potency result in test [1], in test [2], in test [4], in test [6] and in test [5] was “inactive” throughout.
Turning to `CC(C)Cn1c(=O)n(C)c(=O)c2[nH]cnc21`, the Potency result in test [1], in test [2], in test [4], in test [6] and in test [5] was “inactive” in each case.
Take `CNC(=O)c1cc2c(cn1)[nH]c1ccccc12`: the Potency result in test [1], in test [2], in test [4], in test [6] and in test [5] was “inactive” throughout.
Consider `Cc1nc2c(OCc3ccccc3)cccn2c1CC#N`, for which the Potency entry in test [1], in test [2], in test [4], in test [6] and in test [5] was “inactive” each time.
As for `CN(C)CCCC1(c2ccc(F)cc2)OCc2cc(C#N)ccc21` (stereo not given), the Potency result in test [1], in test [2], in test [4], in test [6] and in test [5] was “inactive” in each case.
For the compound `N[C@H](C(=O)O)[C@H](O)C(=O)O`, the Potency entry in test [1], in test [2], in test [4], in test [6] and in test [5] was “inactive” each time.
As to `COc1cc(C(O)C(=O)O)ccc1O` (stereo not given), the Potency entry in test [1], in test [2], in test [4], in test [6] and in test [5] was “inactive” throughout.
Regarding `COc1ccc(NC(=O)/C=C/c2ccc(Cl)cc2)cc1`, the Potency result in test [1], in test [2], in test [4] and in test [6] was “inactive” throughout.
For the compound `NCCS(=O)O`, the Potency entry in test [1], in test [2], in test [4], in test [6] and in test [5] was “inactive” in each case.
Turning to `NCCCS(=O)(=O)O`, the Potency result in test [1], in test [2], in test [4], in test [6] and in test [5] was “inactive” each time.
Take `O=C(O)CCC(=O)N1CCCC1C(=O)O` (stereo not given): the Potency result in test [1], in test [2], in test [4], in test [6] and in test [5] was “inactive” in each case.
In the case of `Nc1nc(OCc2ccccc2)c2[nH]cnc2n1`, the Potency result in test [1], in test [2], in test [4], in test [6] and in test [5] was “inactive” in each case.
For the compound `CCC(NC(C)C)C(O)c1ccc(O)c(O)c1` (stereo not given), the Potency result in test [1], in test [2], in test [4] and in test [6] was “inactive” each time.
For `CNCCC(Oc1ccccc1C)c1ccccc1` (stereo not given), the Potency result in test [1], in test [2], in test [4], in test [6] and in test [5] was “inactive” each time.
Regarding `CN[C@H](CC(C)C)C(=O)N[C@H]1C(=O)N[C@@H](CC(N)=O)C(=O)N[C@H]2C(=O)N[C@H]3C(=O)N[C@H](C(=O)N[C@H](C(=O)O)c4cc(O)cc(O)c4-c4cc3ccc4O)[C@H](O)c3ccc(c(Cl)c3)Oc3cc2cc(c3O[C@@H]2O[C@H](CO)[C@@H](O)[C@H](O)[C@H]2O[C@H]2C[C@](C)(N)[C@H](O)[C@H](C)O2)Oc2ccc(cc2Cl)[C@H]1O`, the Potency result in test [1], in test [2], in test [4], in test [6] and in test [5] was “inactive” in each case.
